From publication PMC7862700, “An all-to-all approach to the identification of sequence-specific readers for epigenetic DNA modifications on cytosine”

How the values were obtained:
Assay in all cases: DAPPL (digital affinity profiling via proximity ligation, sequencing); 10 mM Tris-HCl pH 7.5, 50 mM NaCl, 1 mM DTT, 4% glycerol, room temperature, 30 min; GST-TFs on glutathione beads, 16-mer random dsDNA library, 0.1% formaldehyde crosslink after washing; high values mean tight binding
Details in all cases: protein: recombinant; tags: N-terminal GST; dsDNA, one strand shown
FLI1 = molecular target: T1, FLI1 (Homo sapiens, UniProt Q01543 1-452)
T1 sequence: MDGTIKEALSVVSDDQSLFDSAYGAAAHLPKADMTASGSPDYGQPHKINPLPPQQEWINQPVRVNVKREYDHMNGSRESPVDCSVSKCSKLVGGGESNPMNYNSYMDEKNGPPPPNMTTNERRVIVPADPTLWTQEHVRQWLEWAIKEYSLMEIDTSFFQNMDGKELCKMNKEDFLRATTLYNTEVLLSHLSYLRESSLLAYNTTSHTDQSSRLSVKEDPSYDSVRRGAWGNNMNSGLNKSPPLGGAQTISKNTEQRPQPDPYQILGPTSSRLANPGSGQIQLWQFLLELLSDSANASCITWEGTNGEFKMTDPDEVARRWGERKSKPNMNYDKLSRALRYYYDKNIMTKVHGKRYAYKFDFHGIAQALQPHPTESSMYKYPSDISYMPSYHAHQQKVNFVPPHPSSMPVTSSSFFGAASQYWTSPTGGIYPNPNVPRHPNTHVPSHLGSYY
Method in brief: (§1)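 Human transcription factors carrying a GST fusion were produced in yeast, bound to glutathione beads, tagged with DNA barcodes and pooled together with a tag-only sample. Each pool was held with 200 nmole of a random double-stranded 16-mer DNA library in Tris/NaCl/DTT/glycerol buffer for 30 min at room temperature, then washed, crosslinked in 0.1% formaldehyde, proximity-ligated with BsaI/T4 ligase (1 h, 37 °C), PCR-amplified and sequenced on an Illumina NextSeq500. Binding signal is the read frequency of each hexamer for a given factor divided by its frequency in the tag-only sample.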

ELK1 = molecular target: T2, ELK1 (Homo sapiens, UniProt P19419 1-428)
T2 sequence: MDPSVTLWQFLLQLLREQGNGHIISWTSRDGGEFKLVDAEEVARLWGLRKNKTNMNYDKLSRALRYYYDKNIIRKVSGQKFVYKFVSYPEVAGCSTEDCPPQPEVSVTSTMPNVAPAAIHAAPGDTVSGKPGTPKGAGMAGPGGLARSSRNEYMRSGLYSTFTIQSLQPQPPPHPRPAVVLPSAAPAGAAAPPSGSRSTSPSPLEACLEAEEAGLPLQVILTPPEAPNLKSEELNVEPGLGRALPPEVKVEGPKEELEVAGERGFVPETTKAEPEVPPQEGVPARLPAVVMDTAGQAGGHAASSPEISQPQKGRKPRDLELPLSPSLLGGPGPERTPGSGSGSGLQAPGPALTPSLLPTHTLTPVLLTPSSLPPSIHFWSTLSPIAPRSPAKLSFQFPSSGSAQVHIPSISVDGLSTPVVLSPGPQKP
Method in brief: as §1

GABPA = molecular target: T3, GABPA (Homo sapiens, UniProt Q06546 1-454)
T3 sequence: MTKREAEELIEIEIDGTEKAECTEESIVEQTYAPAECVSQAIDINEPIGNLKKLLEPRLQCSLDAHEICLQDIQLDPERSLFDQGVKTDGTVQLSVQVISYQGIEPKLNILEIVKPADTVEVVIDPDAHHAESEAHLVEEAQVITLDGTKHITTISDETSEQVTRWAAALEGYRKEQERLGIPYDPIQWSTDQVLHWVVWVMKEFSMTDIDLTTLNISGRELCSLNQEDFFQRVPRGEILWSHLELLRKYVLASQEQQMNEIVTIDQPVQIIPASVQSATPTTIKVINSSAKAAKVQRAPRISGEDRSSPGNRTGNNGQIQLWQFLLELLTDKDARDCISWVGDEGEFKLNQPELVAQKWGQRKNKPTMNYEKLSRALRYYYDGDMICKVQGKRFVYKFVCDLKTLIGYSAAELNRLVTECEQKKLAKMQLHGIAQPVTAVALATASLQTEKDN
Method in brief: as §1

ERG = molecular target: T4, ERG (Homo sapiens, UniProt P11308 1-479)
T4 sequence: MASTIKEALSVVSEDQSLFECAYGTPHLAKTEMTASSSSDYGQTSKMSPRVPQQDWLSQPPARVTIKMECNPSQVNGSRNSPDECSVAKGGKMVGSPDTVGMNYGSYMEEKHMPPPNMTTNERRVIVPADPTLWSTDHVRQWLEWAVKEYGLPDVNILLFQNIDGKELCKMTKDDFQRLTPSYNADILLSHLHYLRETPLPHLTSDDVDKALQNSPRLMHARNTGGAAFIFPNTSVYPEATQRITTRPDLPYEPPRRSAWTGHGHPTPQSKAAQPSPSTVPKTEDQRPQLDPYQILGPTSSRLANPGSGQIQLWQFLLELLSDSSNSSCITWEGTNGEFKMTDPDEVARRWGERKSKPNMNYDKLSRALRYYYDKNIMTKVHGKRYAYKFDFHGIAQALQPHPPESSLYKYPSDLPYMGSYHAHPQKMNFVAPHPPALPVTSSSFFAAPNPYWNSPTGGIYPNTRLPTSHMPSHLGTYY
Method in brief: as §1

ELF1 = ELF1 (Homo sapiens, UniProt P32519 1-619)
Method in brief: as §1

SPI1 = SPI1 (Homo sapiens, UniProt P17947 1-270)
Method in brief: as §1

ELK3 = molecular target: T5, ELK3 (Homo sapiens, UniProt P41970 1-407)
T5 sequence: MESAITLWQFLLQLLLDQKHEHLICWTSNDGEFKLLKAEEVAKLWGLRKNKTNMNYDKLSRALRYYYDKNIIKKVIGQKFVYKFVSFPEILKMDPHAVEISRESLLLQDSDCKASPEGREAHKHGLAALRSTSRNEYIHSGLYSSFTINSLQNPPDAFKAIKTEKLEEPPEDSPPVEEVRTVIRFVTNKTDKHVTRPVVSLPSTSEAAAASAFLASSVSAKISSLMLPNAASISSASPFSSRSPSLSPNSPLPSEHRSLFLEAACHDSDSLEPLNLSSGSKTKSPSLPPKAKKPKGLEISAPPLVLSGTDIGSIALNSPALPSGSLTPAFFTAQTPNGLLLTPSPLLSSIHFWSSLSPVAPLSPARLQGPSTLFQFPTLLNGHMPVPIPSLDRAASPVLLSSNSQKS
Method in brief: as §1

FEV = molecular target: T6, FEV (Homo sapiens, UniProt Q99581 1-238)
T6 sequence: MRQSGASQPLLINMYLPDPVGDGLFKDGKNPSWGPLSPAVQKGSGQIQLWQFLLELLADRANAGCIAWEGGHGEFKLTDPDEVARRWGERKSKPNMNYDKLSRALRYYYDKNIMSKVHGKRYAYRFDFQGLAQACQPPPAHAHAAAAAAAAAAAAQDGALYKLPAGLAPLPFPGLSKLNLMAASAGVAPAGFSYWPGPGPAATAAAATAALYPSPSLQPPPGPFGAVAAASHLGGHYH
Method in brief: as §1

ETV5 = ETV5 (Homo sapiens, UniProt P41161 1-510)
Method in brief: as §1

SPIC = molecular target: T7, SPIC (Homo sapiens, UniProt Q8N5J4 1-248)
T7 sequence: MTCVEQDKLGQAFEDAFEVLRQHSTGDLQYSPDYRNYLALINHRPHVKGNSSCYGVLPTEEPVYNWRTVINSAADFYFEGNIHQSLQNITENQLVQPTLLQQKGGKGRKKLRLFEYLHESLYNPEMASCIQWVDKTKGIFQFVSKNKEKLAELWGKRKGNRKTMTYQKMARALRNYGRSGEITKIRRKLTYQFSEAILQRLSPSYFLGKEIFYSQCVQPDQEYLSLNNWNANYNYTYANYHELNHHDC
Method in brief: as §1

ELF4 = ELF4 (Homo sapiens, UniProt Q99607 1-663)
Method in brief: as §1

ELK4 = molecular target: T8, ELK4 (Homo sapiens, UniProt P28324-2 1-405)
T8 sequence: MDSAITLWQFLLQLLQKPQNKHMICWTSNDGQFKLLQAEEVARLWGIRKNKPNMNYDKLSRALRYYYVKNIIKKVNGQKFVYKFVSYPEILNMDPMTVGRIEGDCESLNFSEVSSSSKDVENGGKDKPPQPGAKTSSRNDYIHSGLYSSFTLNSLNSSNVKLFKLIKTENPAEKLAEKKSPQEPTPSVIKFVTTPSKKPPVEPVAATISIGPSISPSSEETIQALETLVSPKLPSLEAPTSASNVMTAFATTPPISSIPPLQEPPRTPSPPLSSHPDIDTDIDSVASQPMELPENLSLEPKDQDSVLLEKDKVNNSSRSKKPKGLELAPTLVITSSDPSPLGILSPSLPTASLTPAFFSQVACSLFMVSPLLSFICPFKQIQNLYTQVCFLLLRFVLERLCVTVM
Method in brief: as §1

ETV2 = molecular target: T9, ETV2 (Homo sapiens, UniProt O00321 1-342)
T9 sequence: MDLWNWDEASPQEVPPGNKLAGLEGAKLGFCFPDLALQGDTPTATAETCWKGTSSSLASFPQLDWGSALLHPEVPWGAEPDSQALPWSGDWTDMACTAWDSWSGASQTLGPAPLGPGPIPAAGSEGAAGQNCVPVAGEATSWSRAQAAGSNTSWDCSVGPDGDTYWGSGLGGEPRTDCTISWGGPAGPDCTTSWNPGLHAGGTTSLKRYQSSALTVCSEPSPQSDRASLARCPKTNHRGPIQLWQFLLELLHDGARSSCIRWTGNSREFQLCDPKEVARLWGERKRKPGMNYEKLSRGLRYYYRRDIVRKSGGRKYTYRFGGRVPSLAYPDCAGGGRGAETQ
Method in brief: as §1

EHF = molecular target: T10, EHF (Homo sapiens, UniProt Q9NZC4 1-300)
T10 sequence: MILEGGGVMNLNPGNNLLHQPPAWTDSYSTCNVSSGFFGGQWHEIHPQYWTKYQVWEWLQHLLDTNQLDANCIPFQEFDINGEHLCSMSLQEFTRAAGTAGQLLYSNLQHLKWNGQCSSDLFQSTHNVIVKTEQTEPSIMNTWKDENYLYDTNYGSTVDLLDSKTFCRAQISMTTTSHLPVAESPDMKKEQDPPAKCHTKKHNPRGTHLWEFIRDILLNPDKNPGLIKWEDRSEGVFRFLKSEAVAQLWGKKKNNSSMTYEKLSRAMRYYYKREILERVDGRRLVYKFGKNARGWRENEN
Method in brief: as §1

SPIB = SPIB (Homo sapiens, UniProt Q01892 1-262)
Method in brief: as §1

CRX = CRX (Homo sapiens, UniProt O43186 1-299)
Method in brief: as §1

ELF3 = molecular target: T11, ELF3 (Homo sapiens, UniProt P78545 1-371)
T11 sequence: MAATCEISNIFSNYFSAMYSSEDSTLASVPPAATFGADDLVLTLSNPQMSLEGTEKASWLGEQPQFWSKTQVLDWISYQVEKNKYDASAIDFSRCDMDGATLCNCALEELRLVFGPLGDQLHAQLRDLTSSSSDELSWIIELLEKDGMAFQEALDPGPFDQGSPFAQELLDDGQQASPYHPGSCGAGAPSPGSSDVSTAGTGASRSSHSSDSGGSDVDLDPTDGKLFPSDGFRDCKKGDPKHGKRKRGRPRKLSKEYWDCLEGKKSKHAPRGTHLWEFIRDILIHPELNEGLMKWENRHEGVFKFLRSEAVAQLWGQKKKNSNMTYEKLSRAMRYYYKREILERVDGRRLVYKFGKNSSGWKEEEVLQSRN
Method in brief: as §1

ETV1 = ETV1 (Homo sapiens, UniProt P50549 1-477)
Method in brief: as §1

Sequence of ELF4 (Q99607 whole entry): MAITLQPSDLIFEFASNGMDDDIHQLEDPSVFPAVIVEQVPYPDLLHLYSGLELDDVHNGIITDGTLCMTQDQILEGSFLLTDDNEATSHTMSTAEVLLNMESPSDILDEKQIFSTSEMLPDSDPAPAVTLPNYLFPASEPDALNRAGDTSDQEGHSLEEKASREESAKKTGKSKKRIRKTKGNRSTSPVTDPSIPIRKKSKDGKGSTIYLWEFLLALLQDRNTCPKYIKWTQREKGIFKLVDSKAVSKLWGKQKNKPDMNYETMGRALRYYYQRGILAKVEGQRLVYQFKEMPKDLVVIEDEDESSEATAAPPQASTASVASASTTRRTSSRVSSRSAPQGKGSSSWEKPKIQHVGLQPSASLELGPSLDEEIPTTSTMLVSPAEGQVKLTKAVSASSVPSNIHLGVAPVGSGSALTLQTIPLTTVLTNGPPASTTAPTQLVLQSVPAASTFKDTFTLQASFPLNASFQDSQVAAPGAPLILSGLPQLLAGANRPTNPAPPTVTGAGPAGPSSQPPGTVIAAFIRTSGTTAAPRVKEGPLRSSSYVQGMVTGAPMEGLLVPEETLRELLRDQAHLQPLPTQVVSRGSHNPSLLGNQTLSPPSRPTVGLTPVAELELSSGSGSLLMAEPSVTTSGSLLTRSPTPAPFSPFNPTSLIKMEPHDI
Sequence of ELF1 (P32519 whole entry): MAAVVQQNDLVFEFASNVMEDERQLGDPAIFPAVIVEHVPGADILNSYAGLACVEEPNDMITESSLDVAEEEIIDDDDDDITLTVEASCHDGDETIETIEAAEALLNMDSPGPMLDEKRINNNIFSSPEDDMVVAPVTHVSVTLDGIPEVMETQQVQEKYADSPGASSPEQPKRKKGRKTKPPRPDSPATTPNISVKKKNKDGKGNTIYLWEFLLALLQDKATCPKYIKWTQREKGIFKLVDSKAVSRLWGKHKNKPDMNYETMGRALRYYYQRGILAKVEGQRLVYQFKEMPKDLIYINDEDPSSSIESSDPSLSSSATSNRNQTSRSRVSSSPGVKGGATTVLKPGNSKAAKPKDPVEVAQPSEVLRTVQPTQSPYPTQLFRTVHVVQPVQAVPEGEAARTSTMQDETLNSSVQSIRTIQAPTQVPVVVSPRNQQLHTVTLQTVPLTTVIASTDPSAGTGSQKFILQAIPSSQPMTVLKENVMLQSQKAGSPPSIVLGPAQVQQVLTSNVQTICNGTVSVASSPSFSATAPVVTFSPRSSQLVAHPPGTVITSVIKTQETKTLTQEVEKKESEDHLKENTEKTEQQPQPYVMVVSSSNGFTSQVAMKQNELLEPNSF
Sequence of ETV5 (P41161 whole entry): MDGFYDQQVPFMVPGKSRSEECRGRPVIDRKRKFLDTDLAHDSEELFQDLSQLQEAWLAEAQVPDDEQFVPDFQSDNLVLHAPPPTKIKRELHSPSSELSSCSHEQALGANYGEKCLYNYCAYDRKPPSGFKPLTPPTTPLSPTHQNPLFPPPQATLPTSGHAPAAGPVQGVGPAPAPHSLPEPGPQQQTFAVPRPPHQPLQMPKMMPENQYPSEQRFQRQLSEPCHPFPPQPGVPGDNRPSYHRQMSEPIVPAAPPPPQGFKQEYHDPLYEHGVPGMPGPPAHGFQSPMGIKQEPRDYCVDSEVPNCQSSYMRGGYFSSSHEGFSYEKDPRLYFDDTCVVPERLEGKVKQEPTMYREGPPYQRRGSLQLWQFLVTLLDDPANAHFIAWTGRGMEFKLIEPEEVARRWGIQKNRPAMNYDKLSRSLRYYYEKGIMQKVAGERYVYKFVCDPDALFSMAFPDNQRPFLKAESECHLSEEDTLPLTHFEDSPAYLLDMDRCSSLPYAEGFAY
Sequence of SPIB (Q01892 whole entry): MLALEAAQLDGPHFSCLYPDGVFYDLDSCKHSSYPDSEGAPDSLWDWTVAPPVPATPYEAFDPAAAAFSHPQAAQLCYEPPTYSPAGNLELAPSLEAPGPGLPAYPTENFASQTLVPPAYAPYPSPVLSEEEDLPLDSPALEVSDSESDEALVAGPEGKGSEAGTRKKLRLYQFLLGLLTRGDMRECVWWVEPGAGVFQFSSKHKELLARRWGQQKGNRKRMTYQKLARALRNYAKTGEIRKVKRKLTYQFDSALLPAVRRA
Sequence of CRX (O43186 whole entry): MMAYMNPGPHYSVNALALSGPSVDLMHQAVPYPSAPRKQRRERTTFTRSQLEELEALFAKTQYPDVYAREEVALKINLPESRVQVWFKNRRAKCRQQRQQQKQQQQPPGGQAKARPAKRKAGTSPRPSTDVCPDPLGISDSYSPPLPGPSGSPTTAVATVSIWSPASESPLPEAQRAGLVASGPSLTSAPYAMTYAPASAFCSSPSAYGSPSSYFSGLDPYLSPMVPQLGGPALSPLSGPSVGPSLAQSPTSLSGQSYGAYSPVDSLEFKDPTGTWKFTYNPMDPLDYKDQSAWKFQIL
Sequence of ETV1 (P50549 whole entry): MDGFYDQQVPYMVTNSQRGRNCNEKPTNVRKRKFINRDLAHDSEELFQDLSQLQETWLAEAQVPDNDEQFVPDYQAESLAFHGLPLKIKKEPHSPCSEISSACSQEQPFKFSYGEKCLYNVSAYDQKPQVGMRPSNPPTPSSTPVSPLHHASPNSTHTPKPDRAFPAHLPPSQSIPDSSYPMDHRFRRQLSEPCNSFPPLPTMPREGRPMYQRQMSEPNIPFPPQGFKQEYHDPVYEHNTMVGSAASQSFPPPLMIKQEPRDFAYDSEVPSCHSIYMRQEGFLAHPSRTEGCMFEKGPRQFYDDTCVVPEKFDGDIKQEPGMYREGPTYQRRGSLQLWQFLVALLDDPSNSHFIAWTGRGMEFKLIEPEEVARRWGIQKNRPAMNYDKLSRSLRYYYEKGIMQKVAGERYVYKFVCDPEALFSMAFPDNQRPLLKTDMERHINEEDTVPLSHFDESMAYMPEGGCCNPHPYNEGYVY

Sequence | binding signal (FLI1) | binding signal (ELK1) | binding signal (GABPA) | binding signal (ERG) | binding signal (ELF1) | binding signal (SPI1) | binding signal (ELK3) | binding signal (FEV) | binding signal (ETV5) | binding signal (SPIC) | binding signal (ELF4) | binding signal (ELK4) | binding signal (ETV2) | binding signal (EHF) | binding signal (SPIB) | binding signal (CRX) | binding signal (ELF3) | binding signal (ETV1)
GCTGGC | 1.01 fold enrichment (6-mer frequency, TF over GST control) | 1.21 fold enrichment (6-mer frequency, TF over GST control) | 1.02 fold enrichment (6-mer frequency, TF over GST control) | 1.01 fold enrichment (6-mer frequency, TF over GST control) | 1.11 fold enrichment (6-mer frequency, TF over GST control) | 1 fold enrichment (6-mer frequency, TF over GST control) | 1.03 fold enrichment (6-mer frequency, TF over GST control) | 1.06 fold enrichment (6-mer frequency, TF over GST control) | 1.02 fold enrichment (6-mer frequency, TF over GST control) | 1.12 fold enrichment (6-mer frequency, TF over GST control) | 1.15 fold enrichment (6-mer frequency, TF over GST control) | 1.1 fold enrichment (6-mer frequency, TF over GST control) | 1.07 fold enrichment (6-mer frequency, TF over GST control) | – | – | – | – | –
TGCCTA | 1.02 fold enrichment (6-mer frequency, TF over GST control) | 1.12 fold enrichment (6-mer frequency, TF over GST control) | 1.01 fold enrichment (6-mer frequency, TF over GST control) | – | 1.11 fold enrichment (6-mer frequency, TF over GST control) | 1.04 fold enrichment (6-mer frequency, TF over GST control) | – | 1.05 fold enrichment (6-mer frequency, TF over GST control) | 1 fold enrichment (6-mer frequency, TF over GST control) | 1.18 fold enrichment (6-mer frequency, TF over GST control) | 1.09 fold enrichment (6-mer frequency, TF over GST control) | 1.24 fold enrichment (6-mer frequency, TF over GST control) | 1.17 fold enrichment (6-mer frequency, TF over GST control) | 1.09 fold enrichment (6-mer frequency, TF over GST control) | 1.07 fold enrichment (6-mer frequency, TF over GST control) | 1.08 fold enrichment (6-mer frequency, TF over GST control) | – | –
ATGTCA | 1.14 fold enrichment (6-mer frequency, TF over GST control) | 1.1 fold enrichment (6-mer frequency, TF over GST control) | 1.14 fold enrichment (6-mer frequency, TF over GST control) | 1.17 fold enrichment (6-mer frequency, TF over GST control) | 1.16 fold enrichment (6-mer frequency, TF over GST control) | 1.08 fold enrichment (6-mer frequency, TF over GST control) | 1.02 fold enrichment (6-mer frequency, TF over GST control) | 1.03 fold enrichment (6-mer frequency, TF over GST control) | 1.08 fold enrichment (6-mer frequency, TF over GST control) | 1.21 fold enrichment (6-mer frequency, TF over GST control) | 1.19 fold enrichment (6-mer frequency, TF over GST control) | 1.14 fold enrichment (6-mer frequency, TF over GST control) | – | 1.15 fold enrichment (6-mer frequency, TF over GST control) | 1.19 fold enrichment (6-mer frequency, TF over GST control) | – | 1.28 fold enrichment (6-mer frequency, TF over GST control) | 1.11 fold enrichment (6-mer frequency, TF over GST control)
